Reference: PubChem BioAssay AID1159580 (chemical genetic matrix, 2015)
Among all 5,500 compounds or so, about 2,000 (36%) were called active. Roughly 18% stayed inconclusive and do not appear here. Rule as the data show it: active = normalized growth mostly below about 0.91 (no sharp cut-off); inconclusive = no clear call, values can overlap the other calls; inactive = mostly above about 0.92. The list shows a part of the results.

Experiment: chemical genetic growth profiling, strain panel (AID 1159580);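 also: tested at 20 µM; growth read once vehicle control cultures reached saturation at 30 °C; 1 = growth at the plate median or of vehicle wells; lower values mean less growth of the strain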
Settings: S. cerevisiae deletion strains, growth OD

Measured: normalized growth

O=C(O)CC(O)(CC(=O)O)C(=O)O
inactive: locus YAL021C, strain ccr4, hits give low values 1 | locus YAL026C, strain drs2, hits give low values 1.01 | locus YAL030W, strain snc1, hits give low values 1 | locus YBL061C, strain skt5, hits give low values 1.01 | locus YBR009C, strain hhf1, hits give low values 1 | locus YBR023C, strain chs3, hits give low values 1.01 | locus YBR171W, strain sec66, hits give low values 1.01 | locus YBR231C, strain swc5, hits give low values 1.01 | locus YBR279W, strain paf1, hits give low values 1 | locus YCL011C, strain gbp2, hits give low values 1.01 | locus YCL016C, strain dcc1, hits give low values 0.997 | locus YCL069W, strain vba3, hits give low values 1.01 | locus YCR088W, strain abp1, hits give low values 1.02 | locus YDL005C, strain med2, hits give low values 1.01 | locus YDL040C, strain nat1, hits give low values 1.01 | locus YDR001C, strain nth1, hits give low values 0.998 | locus YDR069C, strain doa4, hits give low values 1.03 | locus YDR137W, strain rgp1, hits give low values 1 | locus YDR159W, strain sac3, hits give low values 1 | locus YDR195W, strain ref2 1.05 | locus YDR297W, strain sur2, hits give low values 0.994 | locus YDR334W, strain swr1, hits give low values 1 | locus YDR335W, strain msn5, hits give low values 1.01 | locus YDR392W, strain spt3, hits give low values 0.966 | locus YEL003W, strain gim4, hits give low values 0.998 | locus YEL037C, strain rad23, hits give low values 1.01 | locus YEL061C, strain CIN8 (second series), hits give low values 1 | locus YER015W, strain faa2, hits give low values 1.02 | locus YER016W, strain bim1, hits give low values 1.01 | locus YER111C, strain swi4, hits give low values 1.01 | locus YER155C, strain BEM2 (second series), hits give low values 1.05 | locus YFR010W, strain ubp6, hits give low values 1.02 | locus YGL167C, strain pmr1, hits give low values 1.01 | locus YGL173C, strain kem1, hits give low values 0.999 | locus YGL227W, strain vid30, hits give low values 1.01 | locus YGL240W, strain doc1, hits give low values 1.02 | locus YGL253W, strain hxk2, hits give low values 0.997 | locus YHR013C, strain ard1, hits give low values 1 | locus YHR027C, strain rpn1, hits give low values 1.01 | locus YHR030C, strain SLT2, hits give low values 0.979 | locus YHR079C, strain IRE1, hits give low values 0.995 | locus YHR142W, strain chs7, hits give low values 0.993 | locus YJL092W, strain hpr5, hits give low values 1.01 | locus YJL095W, strain BCK1 (second series), hits give low values 1.02 | locus YJL095W, strain BCK1, hits give low values 1.02 | locus YJL115W, strain asf1, hits give low values 1.03 | locus YJL129C, strain trk1, hits give low values 1.03 | locus YJL154C, strain vps35, hits give low values 1.01 | locus YJL164C, strain tpk1, hits give low values 1 | locus YJL166W, strain qcr8, hits give low values 1.03 | locus YJL187C, strain SWE1, hits give low values 1.01 | locus YJR066W, strain TOR1, hits give low values 0.953 | locus YKL160W, strain elf1, hits give low values 1.01 | locus YKR026C, strain gcn3, hits give low values 1.01 | locus YKR091W, strain srl3, hits give low values 1.01 | locus YLL001W, strain dnm1, hits give low values 1.01 | locus YLL026W, hits give low values 0.999 | locus YLL041C, strain sdh2, hits give low values 1.01 | locus YLR027C, strain aat2, hits give low values 1 | locus YLR113W, strain HOG1, hits give low values 1.02 | locus YLR221C, strain rsa3, hits give low values 0.988 | locus YLR258W, strain gsy2, hits give low values 1.01 | locus YLR262C, strain YPT6 (second series), hits give low values 1.02 | locus YLR320W, strain mms22, hits give low values 0.998 | locus YLR342W, strain FKS1, hits give low values 1.02 | locus YLR357W, strain rsc2, hits give low values 1 | locus YLR370C, strain arc18, hits give low values 0.982 | locus YLR384C, strain iki3, hits give low values 1.01 | locus YML120C, strain ndi1, hits give low values 1.01 | locus YMR058W, strain fet3, hits give low values 1.01 | locus YMR125W, strain sto1, hits give low values 1.02 | locus YMR129W, hits give low values 1.01 | locus YMR205C, strain PFK2, hits give low values 1.01 | locus YMR231W, strain pep5, hits give low values 1.01 | locus YNL071W, strain lat1, hits give low values 1 | locus YNL183C, strain NPR1, hits give low values 0.98 | locus YNL209W, strain ssb2, hits give low values 0.998 | locus YNL248C, strain rpa49, hits give low values 1.01 | locus YNL322C, strain KRE1 (second series), hits give low values 1 | locus YNR049C, strain mso1, hits give low values 1 | locus YOR001W, strain rrp6, hits give low values 1.04 | locus YOR070C, strain gyp1, hits give low values 1.01 | locus YOR080W, strain dia2, hits give low values 1.02 | locus YOR083W, strain WHI5, hits give low values 1.02 | locus YOR106W, strain vam3, hits give low values 1.02 | locus YOR231W, strain MKK1, hits give low values 0.985 | locus YOR265W, strain rbl2, hits give low values 1.01 | locus YOR270C, strain vph1, hits give low values 0.988 | locus YOR290C, strain snf2, hits give low values 0.99 | locus YPL051W, strain arl3, hits give low values 1.01 | locus YPL078C, strain atp4, hits give low values 1.03 | locus YPL106C, strain sse1, hits give low values 1.01 | locus YPL240C, strain hsp82, hits give low values 1 | locus YPL256C, strain CLN2, hits give low values 0.968
